# Laboratory results taken from PubChem BioAssay (NCI).
# Compounds without any hit were thinned out: in the full panel of roughly 83,000, 20% have a hit.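 Note: values are percent growth. 100 is the growth of untreated cells, values between 100 and 0 indicate rising inhibition; between -100 and 0 indicates cell death.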 A number with no mark means an inactive call. Activity calls are given as the source filed them. The calls were made as follows: active = growth percent below 10; inactive = the rest.
# Columns and labels:
# Test in all cases: NCI-60 one-dose screen, 48 h (100 = growth as untreated, 0 = no growth, -100 = all killed)
# Conditions in all cases: 10 µM unless noted
# HCT-15 colon = test system: HCT-15 colon
# HT29 colon = test system: HT29 colon
# SNB-75 CNS = test system: SNB-75 CNS
# SNB-19 CNS = test system: SNB-19 CNS
# U251 CNS = test system: U251 CNS
# PC-3 prostate = test system: PC-3 prostate
# SK-MEL-5 melanoma = test system: SK-MEL-5 melanoma
# UACC-62 melanoma = test system: UACC-62 melanoma
# LOX IMVI melanoma = test system: LOX IMVI melanoma
# SK-MEL-28 melanoma = test system: SK-MEL-28 melanoma
# SN12C renal = test system: SN12C renal
# UO-31 renal = test system: UO-31 renal
# TK-10 renal = test system: TK-10 renal
# ACHN renal = test system: ACHN renal
# CAKI-1 renal = test system: CAKI-1 renal
# A498 renal = test system: A498 renal
# CCRF-CEM leukemia = test system: CCRF-CEM leukemia
# MOLT-4 leukemia = test system: MOLT-4 leukemia
# EKVX NSCLC = test system: EKVX NSCLC
# SK-MEL-2 melanoma = test system: SK-MEL-2 melanoma
Structure (SMILES),growth (HCT-15 colon),growth (HT29 colon),growth (SNB-75 CNS),growth (SNB-19 CNS),growth (U251 CNS),growth (PC-3 prostate),growth (SK-MEL-5 melanoma),growth (UACC-62 melanoma),growth (LOX IMVI melanoma),growth (SK-MEL-28 melanoma),growth (SN12C renal),growth (UO-31 renal),growth (TK-10 renal),growth (ACHN renal),growth (CAKI-1 renal) [%],growth (A498 renal),growth (CCRF-CEM leukemia),growth (MOLT-4 leukemia),growth (EKVX NSCLC),growth (SK-MEL-2 melanoma) [%]
CCOC(=O)C1C(=O)C=C(c2cc(OC)c(OC)c(OC)c2)CC1c1sc(N(C)Cc2ccccc2)nc1Cl (centres undefined),92.1%,90.7%,79.6%,77.5%,87.8%,64%,72.7%,64.7%,94%,115%,80.6%,53%,87.4%,86.8%,46.8,86.1%,82%,58.7%,–,–
COc1ccc(-c2cc(-c3cc4ccccc4oc3=O)n(-c3ccccc3)n2)cc1,103%,83.8%,77%,82%,31.4%,76.1%,94.5%,80.3%,59.8%,106%,67%,–,141%,73.2%,97.1,91.3%,94.5%,–,67.5%,–
NS(=O)(=O)c1ccc(CCn2c(SCC(=O)N/N=C/c3ccccc3O)nc3ccccc3c2=O)cc1,59.9%,10% (active),23.8%,49.1%,26.8%,36.1%,30.5%,48.8%,43.9%,76.5%,51.3%,70.4%,70%,87.4%,60.1,21.7%,18.7%,21.4%,75.8%,–
c1csc(-c2cnc3nonc3n2)c1,89.7%,91.2%,79.8%,81.6%,88%,66.3%,87.9%,79.3%,62.6%,104%,86.7%,66.5%,128%,85.7%,90.3,88.1%,79.7%,78.9%,101%,–
Cc1ccc(NC(=O)c2sc3nc4c(cc3c2N)C(=O)CCC4)cc1Cl,97.3%,97.5%,110%,114%,97.9%,104%,102%,108%,99.2%,108%,119%,111%,96.5%,109%,85.9,97.9%,104%,108%,86.2%,–
Nc1nc(NC2CC2)cc(-c2cccc(Cl)c2Cl)n1,25%,13.6%,39.2%,59.1%,–,64.6%,46.5%,36.1%,40.7%,68.7%,59.6%,71.7%,87.3%,75.1%,58.5,47.7%,62.3%,28.4%,71.9%,14.3
O=C(/C=C/c1ccc(F)cc1)N1CCN(C(=O)/C=C/c2ccc(C(F)(F)F)cc2)CC1,104%,101%,119%,103%,–,117%,98.9%,96.6%,111%,106%,106%,89.7%,105%,115%,97.3,130%,103%,115%,93.1%,118
c1cn2cc(-c3ccc4ncn(C5CCCCC5)c4c3)nc(-c3ccc4c(c3)ncn4C3CCCCC3)c2n1,-11.5% (active),-26.2% (active),-89.6% (active),6.63% (active),-83.3% (active),-64.1% (active),-89.4% (active),-47.7% (active),-87.4% (active),-19.8% (active),-54.6% (active),-85.4% (active),-59.3% (active),-58.8% (active),17.2,-88.1% (active),4.28% (active),-30.5% (active),-13.1% (active),–
